PubChem BioAssay (NCATS)
Records with an inconclusive call do not appear. Activity calls are given as the source filed them. The call rests on the fitted dose curve; in most records, active means well fitted cell-killing curve with a large enough effect; inconclusive means small, poorly fitted or top-dose-only effect; inactive means flat fitted curve, though single readings scatter.

assay: qHTS assay to identify small molecule inhibitors of chordoma cells - UCH-2 (AID 1259356); details: UCH-2 chordoma viability, CellTiter-Glo ATP luminescence, 48 h; series mostly up to 46.1 µM; activity change, negative = inhibition: at the top concentration
Description: NIH Chemical Genomics Center [NCGC]
Chordoma is a rare and slow growing tumor that can occur anywhere along the spine, from the base of the skull to the tailbone. Current treatment options for chordoma is surgery and radiation therapy for those who are not candidates for surgery. But chordomas tend to return in the same location or surrounding areas of the original tumor after surgery and/or radiation. Chemotherapy can slow down the progression of the tumor. As chordoma is slow growing, the general cytotoxic agents that kill fast growing cells are ineffective, and some patients have been reported to respond to molecularly targeted drugs.
NCATS Pharmaceutical Collection (NPC) containing approximately 3000 clinically approved and investigational drugs were used to screen at 15 concentrations in a chordoma cell lines, UCH-2, to identify small molecule compounds that can inhibit chordoma cell growth.
NCGC Assay Protocol Summary:
Human chordoma cell line UCH-2 was dispensed at 800 per well in 4uL of culture medium into white solid bottom 1536-well plates (Corning Life Sciences, Corning, NY) using a Multidrop Combi (Thermo Scientific, Waltham, MA) dispenser. The assay plates were incubated at 37 C and 5% CO2 for an overnight, and then 23nL of compounds dissolved in DMSO and positive control were transferred using a Pintool station (Wako, San Diego, CA). Compound treatment was followed by the addition of 1uL of the combination compounds (1uM Auranofin, 500nM each of Camptothecin, Doxorubicin, Rubitecan, and Topotecan) and assay medium to each well of the assay plates using Flying Reagent Dispenser (FRD, Aurora Discovery, San Diego, CA). The assay plates were incubated at 37 C and 5% CO2 for 48hr. Then 5uL of CellTiter-Glo reagent (Promega Corporation, Madison, WI) was added to each well of the assay plates using FRD. After 30min incubation at room temperature, the luminescence signal was quantified using a ViewLux plate reader (PerkinElmer, Shelton, CT).
On the % scale 0 is the no-effect control and ±100 the full control effect; potency means the concentration at half of the fitted maximal effect.

Row | Compound | activity change, negative = inhibition | Potency
1 | O=C(O)CCCCC(=O)O | 4.39% (inactive) | 
2 | Oc1c(I)cc(Cl)c2cccnc12 | 0.196% (inactive) | 
3 | Oc1ccc(Cl)c2cccnc12 | 2.54% (inactive) | 
4 | OC[C@H]1O[C@@H](n2cnc3c(=S)nc[nH]c32)[C@H](O)[C@@H]1O | -19% (inactive) | 
5 | C[C@@H]1C[C@H]2[C@@H]3C[C@H](F)C4=CC(=O)C(Cl)=C[C@]4(C)[C@@]3(F)[C@@H](O)C[C@]2(C)[C@@]1(O)C(=O)CO | -9.16% (inactive) | 
6 | COc1ccc(OC)c(C(O)CNC(=O)CN)c1 (stereo not given) | 8.63% [at 20.6 µM] (inactive) | 
7 | CN(C)CCCOc1nn(Cc2ccccc2)c2ccccc12 | -16.6% [at 20.6 µM] (inactive) | 
8 | COc1cc(C(=S)N2CCOCC2)cc(OC)c1OC | -0.752% (inactive) | 
9 | CN1CCC[C@@H]1c1cccnc1 | -1.07% (inactive) | 
10 | O=c1[nH]c(=O)n([C@H]2C[C@H](O)[C@@H](CO)O2)cc1C(F)(F)F | 13.2% (inactive) | 
11 | O=C(Nc1ccc(Oc2ccc(Cl)cc2)c(Cl)c1)c1cc(I)cc(I)c1O | 0.965% (inactive) | 
12 | CCCCOc1cc(C(=O)NCCN(CC)CC)c2ccccc2n1 | 3.93% [at 20.6 µM] (inactive) | 
13 | C[C@]12CCC(=O)C=C1CC[C@H]1[C@@H]3CC[C@](O)(C(=O)CO)[C@@]3(C)C[C@H](O)[C@@]12F | 0.127% (inactive) | 
14 | COCc1c(C(C)C)nc(C(C)C)c(/C=C/[C@@H](O)C[C@@H](O)CC(=O)O)c1-c1ccc(F)cc1 | -16.4% (inactive) | 
15 | NC(CO)(CO)CO | -2.12% (inactive) | 
16 | CC(CCc1ccccc1)NCC(O)c1ccc(O)c(C(N)=O)c1 (stereo not given) | -2.33% (inactive) | 
17 | CCCCC(CC)CN=C(N)NC(N)=NCCCCCCN=C(N)NC(N)=NCC(CC)CCCC (stereo not given) |  | 25.9 µM (active)
18 | CC(C)(C(=O)c1cccnc1)c1cccnc1 | 3.47% [at 20.6 µM] (inactive) | 
19 | CN1CCC(=C2c3ccccc3Sc3ccccc32)CC1 | 6.27% (inactive) | 
20 | CC(C)C[C@H]1C(=O)N2CCC[C@H]2[C@]2(O)O[C@](NC(=O)[C@@H]3C=C4c5cccc6[nH]c(Br)c(c56)C[C@H]4N(C)C3)(C(C)C)C(=O)N12 | 16.5% (inactive) | 

Row | Compound | activity change, negative = inhibition | Potency
21 | COc1cc(OC)cc(OC)c1 | 7.98% (inactive) | 
22 | COc1cc(-c2ccc(=O)[nH]n2)ccc1OC(F)F | -0.0943% (inactive) | 
23 | C[N+]1(CCCCC[N+]2(C)CCCC2)CCCC1 | 1.73% (inactive) | 
24 | Nc1ccc(C(=O)Nc2ccccc2N)cc1 | 0.449% (inactive) | 
25 | Cc1c(C)n(CCN(C)C)c2ccc(C(=O)OCCN(C)C)cc12 | -23.8% (inactive) | 
26 | C#C[C@]1(O)CC[C@H]2[C@@H]3CCC4=CC(=O)CC[C@@H]4[C@H]3CC[C@@]21C | 4.1% (inactive) | 
27 | CCCOC(C(=O)OC1CCN(C)CC1)(c1ccccc1)c1ccccc1 | -0.669% (inactive) | 
28 | O=S1(=O)c2cccc3cccc(c23)N1CCCN1CCN(c2ccc(F)cc2)CC1 | -5.47% (inactive) | 
29 | CC(=O)Oc1ccc2c(c1)CC[C@@H]1[C@@H]2CC[C@]2(C)[C@@H](O)CC[C@@H]12 | -1.55% (inactive) | 
30 | CCOC(=O)/C=C(C)/C=C/C=C(C)/C=C/c1c(C)cc(OC)c(C)c1C | 8.7% (inactive) | 
31 | CC1(C)O[C@@H]2[C@@H](CO[C@@]3(COS(N)(=O)=O)OC(C)(C)O[C@@H]23)O1 | 7.46% (inactive) | 
32 | CC(=O)OCC(=O)[C@@]1(O)CC[C@H]2[C@@H]3CCC4=CC(=O)C=C[C@]4(C)[C@H]3[C@@H](O)C[C@@]21C | 4.43% (inactive) | 
33 | CNCC[C@@H](Oc1ccccc1C)c1ccccc1 | -25.8% (inactive) | 
34 | OC(CCN1CCCCC1)(c1ccccc1)c1ccccc1 | 12.7% (inactive) | 
35 | CN(C)C(=S)SC(=S)N(C)C | 8.81% (inactive) | 
36 | O=C(O)CNC(=O)c1ccccc1 | 13.4% (inactive) | 
37 | COc1cccc(OC)c1C(=O)N[C@@H]1C(=O)N2[C@@H]1SC(C)(C)[C@@H]2C(=O)O | 4.38% (inactive) | 
38 | CCC(NC(C)C)C(O)c1ccc(O)c(O)c1 (stereo not given) | -4.84% (inactive) | 
39 | CN(C)/N=N/c1nc[nH]c1C(N)=O | 3.17% (inactive) | 
40 | Oc1c(I)cc(I)c2cccnc12 | -29.3% (inactive) | 
